Most compounds without a hit are left out; they make up all but 28% or so of the library.
Mac1 fbg inh – inhibitors of CD11b/CD18 adhesion to fibrinogen, primary screen, K562 cells, luminescence; 93,000 tested, 0.54% active; ATPlite luminescence; Mn2+ added to activate the integrin; inhibition, % at 10 µM; AID 1497, 2009;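 active = primary inhibition of 50% or more at 10 µM, then 40% or more on retest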
CYP2C9 inh – blockers of cytochrome P450 2C9 activity – biochemical, luminescence, ADME assay, primary screen; P11712; 96,000 tested, 20% active; CYP2C9 Supersomes, luciferin-H conversion; inhibition, % at 5 µM;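 active = blocking of liver enzyme CYP2C9 beyond about 50% at 5 µM, limit read from the data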
CYP2C19 activ – human CYP2C19 activators, primary screen, biochemical, luminescence. activation factor at 5 µM. recombinant CYP2C19, luciferin-H EGE luminescence; hits give high values; 0 = fully inhibited enzyme, 1 = untreated enzyme. 96,000 tested, under 10 active. Cytochrome P450 2C19 (Homo sapiens), P33261;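 active = activation factor of at least 2 at 5 µM in the primary screen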;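 also: 0 = wells with 2.5 mM tranylcypromine and 1 = vehicle-only wells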
Target sequence (P33261 whole entry, looked up): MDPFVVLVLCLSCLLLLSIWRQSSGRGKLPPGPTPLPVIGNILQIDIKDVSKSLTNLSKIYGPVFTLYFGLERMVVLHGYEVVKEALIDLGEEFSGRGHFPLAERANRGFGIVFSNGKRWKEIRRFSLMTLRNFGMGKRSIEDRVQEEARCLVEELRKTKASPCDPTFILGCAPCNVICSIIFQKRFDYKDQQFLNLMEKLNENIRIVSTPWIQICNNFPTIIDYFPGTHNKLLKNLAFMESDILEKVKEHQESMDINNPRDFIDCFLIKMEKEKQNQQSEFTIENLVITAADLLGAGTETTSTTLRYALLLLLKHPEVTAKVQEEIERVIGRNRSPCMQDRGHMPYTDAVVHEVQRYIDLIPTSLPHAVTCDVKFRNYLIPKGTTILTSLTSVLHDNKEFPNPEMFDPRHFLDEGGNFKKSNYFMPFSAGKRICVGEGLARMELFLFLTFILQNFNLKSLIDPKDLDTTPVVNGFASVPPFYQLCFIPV
CYP2C9 act – human CYP2C9 activators, primary screen, biochemical, luminescence. recombinant CYP2C9, luciferin-H conversion; hits give high values; factor 1 = untreated enzyme, 0 = blocked. activation factor at 5 µM. 96,000 tested, 1.4% active. AID 1024, 2008;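 active = activation factor of 2 or more for CYP2C9 at a 5 µM dose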;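 also: 0 = sulfaphenazole-blocked wells and 1 = vehicle-only wells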
CYP2C19 inhib – blockers of cytochrome P450 2C19 activity – biochemical, luminescence, ADME assay, primary screen | P33261 | CYP2C19 Supersomes, luciferin-H EGE luminescence, 30 min | inhibition, % at 5 µM | 96,000 tested, 21% active;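 active = CYP2C19 inhibition above a set limit at 5 µM in the primary screen, cut at about 50% in these data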;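 also: plate controls were negative control wells for no effect and 2.5 mM tranylcypromine positive control for full effect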
CD11b adhes enh – enhancers of CD11b/CD18 adhesion to fibrinogen, primary screen, K562 cells, luminescence | activation, % at 10 µM | 93,000 tested, 0.07% active | ATPlite luminescence;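 active = 10 µM primary screen giving 50% or more activity, confirmed by 40% or more on retest at that dose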
Starred values were filed as active, the others as inactive; · = no result given.

SMILES | Mac1 fbg inh | CYP2C9 inh | CYP2C19 activ | CYP2C9 act | CYP2C19 inhib | CD11b adhes enh
O=P(O)(O)C(O)C(F)(F)C(F)(F)C(F)(F)C(F)F (stereo not drawn) | 11.6 | 7.6 | 1.2 | 0.9 | -16.1 | -3.0
[O-]/C(=C(\C(=S)Nc1cccc2ccccc12)[n+]1ccccc1)c1ccc2c(c1)OCCO2 | 51.8 | 3.9 | 1.1 | 1 | -7.9 | 5.7
O=C(CCCC(=O)OCC(Cl)=C(Cl)Cl)Nc1ccccc1 | 23.2 | · | · | · | · | -2.2
Cn1c(=O)c2c(nc(NCc3ccc4c(c3)OCO4)n2Cc2ccccc2Cl)n(C)c1=O | -48.3 | 1.4 | 1 | 1 | 0.7 | 9.1
CC(C)[C@@H](C(=O)OCC(=O)Nc1ccc2c(c1)OCO2)N1C(=O)c2ccccc2C1=O | 8.5 | 44.6 | 0.4 | 0.6 | 58.3* | -1.4
CCn1c(COc2ccc(=O)n(-c3ccccc3)n2)nnc1SCc1ccccc1C | 3.6 | 60.7* | 0.8 | 0.4 | 15.1 | 6.9
O=C(Nc1nnc(C2CC2)s1)c1cc(-c2ccccc2)nn1-c1ccccc1 | 8.5 | 34.1 | 0.8 | 0.7 | 20.7 | -5.3
CCOC(=O)c1c(C)[nH]c(C(=O)COC(=O)C2CC(=O)N(Cc3ccccc3)C2)c1C (stereo not drawn) | 11.6 | 42.4 | 0.6 | 0.6 | 42.1 | 1.2
COc1cccc(C(=O)Oc2cc(N)n(S(=O)(=O)c3ccc(C)cc3)n2)c1OC | · | 75.6* | 0.9 | 0.2 | 9.0 | ·
CCOC(=O)c1ccc(N2C(=O)c3n[nH]c(C)c3C2c2cccnc2)cc1 (stereo not drawn) | 7.9 | 67.5* | 0.7 | 0.3 | 29.9 | 1.8
CC1(C)NC(=O)N(CNc2cc(Cl)ccc2Cl)C1=O | -46.9 | -205.5 | 0.1 | 3.1* | 88.3* | 1.4
O=C(Cn1nnc2c(sc3nc4c(c(-c5ccccc5)c32)CCC4)c1=O)c1ccccc1 | 47.3 | 6.4 | 1.1 | 0.9 | -13.0 | 7.0
CCc1ccc2[nH]c(=O)c(CN(Cc3ccc4c(c3)OCO4)Cc3nnnn3C3CCCC3)cc2c1 | -15.2 | 60.5* | 0.7 | 0.4 | 30.4 | 7.7
CCOc1ccc(OCC)c(NC(=O)C2CCCN(S(=O)(=O)c3cnc[nH]3)C2)c1 (stereo not drawn) | -10.7 | 79.2* | 0.6 | 0.2 | 44.1 | -0.3
COc1ccc(NC(=O)COC(=O)c2cc(OC)c(OC)cc2NC(=O)c2ccco2)cc1OC | 8.5 | 29.0 | 0.8 | 0.7 | 21.4 | 7.4
CCC(C)(C)n1nnnc1C(C(C)C)N1CCSCC1 (stereo not drawn) | -1.3 | 19.7 | 0.6 | 0.8 | 40.7 | -7.0
COc1ccc(C/C(N)=N/n2cnnc2)cc1Cl | -3.1 | -15.8 | 1.1 | 1.2 | -9.6 | 1.3
O=C(COc1ccccc1)NNc1c2ccccc2nc2ccccc12 | · | -221.9 | 0.8 | 3.2* | 15.4 | ·
COC(Cc1nnc(SC)n1-c1ccc(Cl)cc1)OC | · | 13.7 | 0.9 | 0.9 | 6.6 | ·
COc1ccc(CCNC(=O)COc2ccc(-c3ccc(C)cc3)cc2)cc1OC | 6.3 | 74.5* | 1 | 0.3 | 3.1 | -1.4
CCCn1c(CN2CCN(c3cccc(Cl)c3)CC2)nc2c1c(=O)n(C)c(=O)n2C | 91.0* | 42.2 | 0.8 | 0.6 | 24.8 | -8.2
Cc1ccnc(NS(=O)(=O)c2cccc3nsnc23)c1 | -12.3 | 11.3 | 0.9 | 0.9 | 7.4 | 0.1
C/C(N)=C(/C#N)C(=O)CSc1nnc(Nc2cccc(C)c2C)s1 | 14.9 | 66.1* | 0.3 | 0.3 | 66.1* | 0.6
Cc1ccc(Oc2ncc(CN3CC(C)OC(C)C3)s2)cc1 (stereo not drawn) | · | -8.2 | 0.5 | 1.1 | 47.0 | ·
O=C(CSc1nc(Cc2ccccc2)nc2ccccc12)Nc1nc2c(s1)CCCC2 | 24.1 | 93.1* | 0.2 | 0.1 | 84.8* | -1.3
N/C(=N\OC(=O)C1CCCCC1)c1ccccn1 | · | 20.5 | 0.8 | 0.8 | 17.8 | ·
CCCCOC(=O)C1=C(C)Nc2ncnn2C1c1cccc(OC)c1 (stereo not drawn) | -2.8 | 50.6* | 0.3 | 0.5 | 67.6* | -1.6
CCOC(=O)CSC1=C(C#N)C(c2ccccc2OCC)C(C(=O)OCC)C(=O)N1 (stereo not drawn) | 6.1 | 84.5* | 0 | 0.2 | 98.8* | -1.4
